Compound activity (PubChem BioAssay)
A selection: hits, their analogues and other compounds. The true share with any hit is near 2.2%.
BaF3 parental – parental Ba/F3 viability inhibition as JAK2V617F counter-screen. inhibition, % at 5.6 µM. AID 1486. actives 1.1% (n = 220,000). CellTiter-Glo ATP luminescence;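 active = inhibition above a per-campaign cutoff, the mean inhibition of all tested compounds plus 3 SD, cut at about 27% in these data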;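 note: 0% = DMSO wells and 100% = JAK Inhibitor I control wells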
APP transl inh – APP translation inhibition; SH-SY5Y APP 5'UTR-luciferase reporter, luminescence; inhibition, % at 2 µM; AID 1285; actives 0.82% (n = 190,000);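 active = inhibition above a set limit, derived from the sample mean plus 3 SD, cut at about 45% in these data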
Ba/F3 V617F tox – loss of viability in JAK2V617F-driven Ba/F3 cells; inhibition, % at 5.6 µM; Ba/F3 EpoR-JAK2V617F viability, ATP luminescence; AID 1446; actives 1.1% (n = 220,000);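 active = inhibition above the campaign mean plus 3 SD over all tested compounds, cut at about 24% in these data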;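 note: cytokine-independent growth of Ba/F3 cells driven by EpoR plus mutant JAK2; 0% = DMSO-treated cells and 100% = JAK inhibitor I control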
KLF5 inhibitor – kruppel-like factor 5 inhibition. inhibition, % at 5 µM. actives 0.23% (n = 290,000). DLD-1 KLF5 promoter-luciferase reporter, luminescence;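 active = inhibition above a per-plate limit of that plate's mean compound inhibition plus 3 SD, cut at about 60% in these data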;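 note: 0% = DMSO wells and 100% = LY294002 at 200 µM; higher means less KLF5 promoter-driven luciferase light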
aSyn 5UTR inh – 5' untranslated region of α-synuclein, MLPCN primary screen; alpha-synuclein 5'UTR reporter, inhibitor activity; inhibition, % (tested at 7.5 µM); actives 0.82% (n = 300,000); AID 1813; in the data active = inhibition above about 60%;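 note: H4 neuroglioblastoma cells stably carrying SNCA 5'UTR luciferase fusion; 0% = DMSO wells and 100% = positive control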
IEC-6 cytotox – IEC-6 cytotoxicity, counter-screen for KLF5 inhibitors | actives 0.78% (n = 290,000) | AID 1825 | inhibition, % at 5 µM | luminescence viability; in the data active = inhibition above about 22%;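 note: 0% = plate median of test compound wells and 100% = cytotoxic reference compound wells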
The depositor's hits bear a star; . = no result shown.

SMILES | BaF3 parental | APP transl inh | Ba/F3 V617F tox | KLF5 inhibitor | aSyn 5UTR inh | IEC-6 cytotox
CC(C)c1ccc(-n2c(-c3ccccc3)c[n+]3c2CCc2ccccc2-3)cc1 | 92* | 13 | 99* | 29 | 78* | 41*
O=C(CSc1n[nH]c(-c2ccccc2Cl)n1)NC1CCCCC1 | . | . | . | 12 | 3 | 1
CN(CC(=O)Nc1ccc(F)cc1)C(=O)COC(=O)CCN1C(=O)C2CC=CCC2C1=O (configuration not stated) | . | . | . | -17 | 0 | -2
O=C(Nc1ccc2oc(=O)ccc2c1)c1ccc(-c2cccc([N+](=O)[O-])c2)o1 | -1 | . | 10 | 22 | 92* | 6
Cc1cc(NC(=O)C2CCCCC2C(=O)O)ccc1NC(=O)c1ccccc1 (configuration not stated) | . | . | . | -13 | -10 | 4
Cc1oc(C(=O)Nc2ccc(O)cc2)cc1COc1ccccc1 | 37* | -14 | 9 | -10 | . | 5
COc1cc(CNCCN2CCOCC2)ccc1OCc1ccc(Cl)cc1 | 4 | -4 | -1 | -38 | -36 | 2
O=C(/C=C1\NC2(CCCC2)Cc2ccccc21)C(=O)N/N=C/c1ccccc1O | 7 | 67* | -3 | -28 | 74* | -5
N/C(=N\OC(=O)Cc1ccccc1)c1ccccc1Cl | 1 | -48 | -3 | -36 | -143 | -1
CCc1ccc(/C=C2\SC(=S)N(CCC(=O)NC3=NCCS3)C2=O)cc1 | -2 | 53* | -2 | 25 | 89* | 0
Cc1onc(-c2c(Cl)cccc2Cl)c1C(=O)N/N=C(\N)COc1ccc(Cl)cc1 | 5 | 13 | -1 | -12 | 89* | 2
COc1ccccc1-c1nnc(NC(=O)c2ccc(S(=O)(=O)N(C)CC3CCCO3)cc2)o1 (configuration not stated) | . | . | . | 49 | 20 | 12
CCN(CC(=O)NCc1ccc(Cl)cc1)C(=O)CCc1ccccc1O | . | . | . | -2 | 27 | 2
COc1ccc(/C=N/NC(=S)Nc2cccc(C(=O)O)c2)cc1 | 3 | -29 | -3 | -29 | 30 | -3
Oc1ccc2ccccc2c1N=Nc1ccccn1 | 5 | 83* | 5 | 11 | 75* | 8
COC(=O)c1ccc2c(c1)C(C)(C)C(/C=C/c1ccc(OC)c(OC)c1OC)=[N+]2C | 6 | 29 | 2 | 6 | 102* | 11
COc1cccc(NC(=O)CCCCCn2nnc3ccccc3c2=O)c1 | . | . | . | -14 | 5 | -3
CC1CCCN(S(=O)(=O)c2ccc(C(=O)Nc3nnc(-c4ccccc4Cl)o3)cc2)C1 (configuration not stated) | -1 | -16 | -4 | -20 | 78* | -1
CC1CCCCN1S(=O)(=O)c1ccc(S(=O)(=O)N(Cc2ccccc2)Cc2ccco2)cc1 (configuration not stated) | 4 | 58* | -3 | -12 | 16 | 2
O=C(NC(=S)Nc1ccc(F)cc1)C1CCCCC1 | . | . | . | -88 | -63 | -2
COc1ccc(-c2oc3ncn(CCN4CCOCC4)c(=N)c3c2-c2ccc(OC)cc2)cc1 | 0 | 11 | -7 | 3 | 74* | -6
O=C(/C=C/c1cccc(Cl)c1)c1ccc([N+](=O)[O-])o1 | . | . | . | . | 91* | .
COc1ccc(CCn2c(N)c(C(=O)NCc3ccco3)c3nc4ccccc4nc32)cc1 | 38* | -6 | 37* | -18 | -3 | 2
Cn1nc(CC(=O)N2CCN(c3ccccc3)CC2)c2ccccc2c1=O | 8 | -20 | 4 | 16 | 13 | 11
COc1ccccc1-c1c(-c2ccc(O)cc2O)n[nH]c1C(F)(F)F | 45* | . | 48* | -20 | -24 | 8
SMILES | BaF3 parental | APP transl inh | Ba/F3 V617F tox | KLF5 inhibitor | aSyn 5UTR inh | IEC-6 cytotox
CCCOc1ccc(C2=NNC(=O)CC2)cc1 | 7 | 5 | 3 | 11 | 77* | 2
CN(/N=C/c1cccc(Br)c1)C1=NS(=O)(=O)c2ccccc21 | . | . | . | -24 | 15 | 7
CCCCNC(C(=O)Nc1cccc(S(=O)(=O)N2CCOCC2)c1)c1ccccc1 (configuration not stated) | 36* | -4 | 0 | 15 | 3 | -6
CCSc1nnc(-c2ccc(OC)cc2)o1 | -1 | -87 | 1 | -71 | -186 | 2
Brc1ccc2[nH]c3c(c2c1)CCC3 | 1 | . | 2 | 10 | 31 | 7
C/C(=N\Nc1ncc(Cl)cc1Cl)c1ccccn1 | 7 | 70* | 4 | -33 | 101* | 1
O=C(NCCc1ccc(Cl)cc1)C1CCC(=O)N1Cc1ccc(F)cc1 (configuration not stated) | 96* | -3 | -3 | -10 | 29 | -4
Cc1ccc(C)c(OC(C)C(=O)Nc2nccs2)c1 (configuration not stated) | . | . | . | -13 | -7 | -8
O=C(NCC1CCCO1)c1ccc(NC(=O)c2cccc(Cl)c2)cc1 (configuration not stated) | . | . | . | . | 6 | .
Cc1cccc(N2CCN(C(=S)Nc3ccc4nc(N5CCN(C)CC5)cc(C)c4c3)CC2)c1C | 2 | 87* | -2 | -24 | 95* | -1
CCOc1cc(/C=N/NC(N)=S)cc(Br)c1OCc1ccccc1C | 28* | -19 | 11 | 11 | -74 | 3
Cc1ccc(-n2c(C)cc(C(=O)COc3cccnc3[N+](=O)[O-])c2C)cc1 | 6 | -27 | 1 | 28 | 64* | 1
CN1/C(=C\C(=O)Nc2cccnc2)c2ccccc2CC1(C)C | 36* | -5 | -2 | 11 | -5 | -2
O=C(/C=C/Nc1ccccc1Br)c1ccccn1 | 8 | 16 | 3 | 22 | 114* | 3
Cc1ccc(CSc2nc3ccccc3cc2C=O)cc1 | 3 | 94* | 2 | 7 | 93* | -2
Cc1ccc(N=Nc2c(N)nn(-c3ccccc3)c2N)cc1 | 35* | -24 | 47* | -72 | -183 | 25*
CN(C)c1cc[n+](CC(=O)N2CCCc3ccccc32)cc1 | 63* | 2 | 52* | -20 | -5 | 2
Nc1nonc1-n1nnc(C(=O)N/N=C/c2ccoc2)c1-c1ccccc1 | . | . | . | -3 | 5 | 3
COc1ccc(CC(=O)Nc2ccccc2NC(=O)Cc2ccc(OC)cc2)cc1 | . | . | . | -12 | -3 | -2
COc1ccc(C(=O)CSc2nnc(-c3ccco3)c(-c3ccco3)n2)cc1 | 3 | 67* | 3 | -8 | -36 | -24
O=C(O)CN1C(=O)CC(c2ccccc2)CC1=O | . | . | . | -22 | -3 | 3
CC1Sc2ccc(S(=O)(=O)CCC(=O)NC3CCCCC3C)cc2NC1=O (configuration not stated) | . | . | . | -41 | -15 | 3
CC(C)C(=O)NCCCc1ccccc1 | 1 | 1 | 1 | -4 | 5 | 4
CCc1ccc(NC(=O)CSc2ccc(-c3ccccn3)nn2)cc1 | . | . | . | -24 | 7 | 18
c1ccc(CN2CCC(Nc3ncnc4sccc34)CC2)cc1 | 5 | 0 | 0 | -10 | -10 | 4
CCc1ccc(NC(=O)C(NS(=O)(=O)c2ccc3c(c2)CCN3C(C)=O)C(C)C)cc1 (configuration not stated) | . | . | . | -24 | -15 | -4
COc1cc(/C=N/NC(=O)C(=O)/C=C2\NC3(CCCC3)Cc3ccccc32)ccc1O | 4 | -9 | -2 | -8 | 14 | 4
CC(C)CCNc1nc(N)c([N+](=O)[O-])c(NCC2CCCO2)n1 (configuration not stated) | 7 | -19 | 0 | 14 | 62* | 0
